{
  "source": "paper PMC4336329",
  "about": "(PLoS ONE, 2015)",
  "note": "The whole screen tested about 310,000 compounds, of which about 14,000 (4.5%) showed an effect of 50% or more. Effects have a minus sign here. Many of the other results were omitted from the sample, so strong results are more common in it than they were.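 Note: peak tail current of the secondary pulse compared with the same well before compound.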",
  "data": [
    {"molecular_target": "human ether-à-go-go-related gene (hERG) potassium channel (human, UniProt Q12809)", "sequence (Q12809 whole entry, looked up)": "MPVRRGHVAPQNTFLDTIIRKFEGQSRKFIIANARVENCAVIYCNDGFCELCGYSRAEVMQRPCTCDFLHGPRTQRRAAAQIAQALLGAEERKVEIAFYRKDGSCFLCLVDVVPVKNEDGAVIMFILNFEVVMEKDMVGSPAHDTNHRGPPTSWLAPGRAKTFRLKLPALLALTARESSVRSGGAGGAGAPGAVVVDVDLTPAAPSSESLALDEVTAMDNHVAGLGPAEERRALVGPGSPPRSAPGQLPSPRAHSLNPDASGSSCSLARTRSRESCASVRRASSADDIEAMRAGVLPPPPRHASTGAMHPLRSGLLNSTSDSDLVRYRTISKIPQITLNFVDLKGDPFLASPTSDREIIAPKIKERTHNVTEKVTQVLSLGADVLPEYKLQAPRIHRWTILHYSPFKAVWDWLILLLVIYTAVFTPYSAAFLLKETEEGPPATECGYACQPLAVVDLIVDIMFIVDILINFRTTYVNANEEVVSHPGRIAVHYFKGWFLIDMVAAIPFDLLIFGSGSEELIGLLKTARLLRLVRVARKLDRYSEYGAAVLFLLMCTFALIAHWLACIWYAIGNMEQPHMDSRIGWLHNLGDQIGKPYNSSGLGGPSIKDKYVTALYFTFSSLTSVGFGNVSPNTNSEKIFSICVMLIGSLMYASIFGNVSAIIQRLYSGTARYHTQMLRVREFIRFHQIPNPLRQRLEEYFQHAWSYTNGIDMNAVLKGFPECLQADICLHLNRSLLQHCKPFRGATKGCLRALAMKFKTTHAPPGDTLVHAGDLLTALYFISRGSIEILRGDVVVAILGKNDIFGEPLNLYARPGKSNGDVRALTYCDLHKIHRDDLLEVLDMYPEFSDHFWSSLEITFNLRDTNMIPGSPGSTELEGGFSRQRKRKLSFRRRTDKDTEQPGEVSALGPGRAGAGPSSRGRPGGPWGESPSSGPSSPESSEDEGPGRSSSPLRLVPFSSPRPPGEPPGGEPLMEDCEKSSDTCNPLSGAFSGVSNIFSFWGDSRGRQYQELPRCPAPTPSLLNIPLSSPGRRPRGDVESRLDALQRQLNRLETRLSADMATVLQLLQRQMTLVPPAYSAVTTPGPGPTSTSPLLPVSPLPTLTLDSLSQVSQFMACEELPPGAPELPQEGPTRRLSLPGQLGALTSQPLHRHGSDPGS", "test": "primary screen, population patch clamp on CHO cells stably expressing hERG; higher = less effect of the substance", "units": {"hERG current change (%, negative = inhibition) at 10uM": "%"}, "values": [
      {"smiles": "CCOC(=O)Cn1c(CN2CCN(C(=O)c3ccco3)CC2)nc2c1c(=O)n(C)c(=O)n2C", "hERG current change (%, negative = inhibition) at 10uM": -13.3},
      {"smiles": "O=C(NCC1CCCO1)C(c1ccc(F)cc1)N(CCCN1CCOCC1)C(=O)c1ccc(-c2ccccc2)[nH]1", "note": "(stereo not drawn)", "hERG current change (%, negative = inhibition) at 10uM": -26.2},
      {"smiles": "Cc1ccc(Nc2nnc(SCC(=O)Nc3ncc(S(=O)(=O)c4ccc([N+](=O)[O-])cc4)s3)s2)cc1", "hERG current change (%, negative = inhibition) at 10uM": -14.5},
      {"smiles": "O=C(CSc1nnc(CN2CCCCC2)n1-c1ccccc1)c1ccc2c(c1)OCO2", "hERG current change (%, negative = inhibition) at 10uM": -25.4},
      {"smiles": "Cc1ccc(N(CC(=O)N2CCN(Cc3ccccc3)CC2)S(C)(=O)=O)cc1C", "hERG current change (%, negative = inhibition) at 10uM": -7.28},
      {"smiles": "Cc1cc(OCCOCCN2CCCC2)ccc1C(C)C", "hERG current change (%, negative = inhibition) at 10uM": -53.9},
      {"smiles": "CCCOc1ccc(/C=N/NC(=O)C(C)Sc2ccccn2)cc1OCC", "note": "(stereo not drawn)", "hERG current change (%, negative = inhibition) at 10uM": 14.9},
      {"smiles": "Cc1cc(N2CCN(C)CC2)n2cc(-c3ccc(F)cc3)nc2n1", "hERG current change (%, negative = inhibition) at 10uM": -87.6},
      {"smiles": "N#Cc1c(SCC(N)=O)nsc1SCc1ccc(Cl)cc1", "hERG current change (%, negative = inhibition) at 10uM": -0.34},
      {"smiles": "Cc1noc(C)c1COc1ccc(C(=O)OCc2nnc(-c3ccc(Cl)cc3)o2)cc1", "hERG current change (%, negative = inhibition) at 10uM": 10.1},
      {"smiles": "COc1cccc(NC(=S)NCCc2ccccn2)c1", "hERG current change (%, negative = inhibition) at 10uM": 7.98},
      {"smiles": "CCc1ccc(CN2CCCC(CNC(=O)c3cccc(OC)c3OC)C2)cc1", "note": "(stereo not drawn)", "hERG current change (%, negative = inhibition) at 10uM": -54.1},
      {"smiles": "CC(=O)c1ccc(N2CCN(c3ccc(S(=O)(=O)NCCCN(C)C)cc3[N+](=O)[O-])CC2)cc1", "hERG current change (%, negative = inhibition) at 10uM": -18.1},
      {"smiles": "O=C(C(NS(=O)(=O)c1cccc2nsnc12)c1ccccc1)N1CCN(c2ccccn2)CC1", "note": "(stereo not drawn)", "hERG current change (%, negative = inhibition) at 10uM": -64.8},
      {"smiles": "O=C(CN1CCN(CC(=O)Nc2cccc(F)c2)CC1)Nc1ccc(-c2ccccc2)cc1", "hERG current change (%, negative = inhibition) at 10uM": -28.6},
      {"smiles": "O=C(COc1cc(Cl)c(Cl)cc1Cl)N1CCN(c2ccccn2)CC1", "hERG current change (%, negative = inhibition) at 10uM": 16},
      {"smiles": "O=C(Cc1ccccc1)N1CCN(Cc2ccc(F)cc2)CC1.O=C(O)C(=O)O", "hERG current change (%, negative = inhibition) at 10uM": 2.38},
      {"smiles": "CCO.CCOC(=O)c1c(-c2ccccc2)oc2ccc(OC(C)C(=O)O)cc12", "note": "(stereo not drawn)", "hERG current change (%, negative = inhibition) at 10uM": -15},
      {"smiles": "COc1ccc(OCc2cccc(C(=O)Nc3ccc(CN4CCCCC4)cc3)c2)cc1", "hERG current change (%, negative = inhibition) at 10uM": -72.8},
      {"smiles": "NS(=O)(=O)c1ccc(CCNc2nc(CN3CCCCC3)nc3sc4c(c23)CCC4)cc1", "hERG current change (%, negative = inhibition) at 10uM": -72.9},
      {"smiles": "O=C(CCCSc1nc2ccccc2[nH]1)N1CCN(c2ccccc2)CC1", "hERG current change (%, negative = inhibition) at 10uM": -60.2},
      {"smiles": "COc1ccccc1CNc1ncccn1.O=C(O)C(=O)O", "hERG current change (%, negative = inhibition) at 10uM": 23.6},
      {"smiles": "CCc1ccccc1NC(=O)C(Cc1cccc(OC)c1OC)c1nn[nH]n1", "note": "(stereo not drawn)", "hERG current change (%, negative = inhibition) at 10uM": 7.41},
      {"smiles": "CC(CNC(=O)CCC(=O)N1CCOc2ccccc21)c1ccccc1", "note": "(stereo not drawn)", "hERG current change (%, negative = inhibition) at 10uM": -9.84},
      {"smiles": "CCOC(=O)c1c(NC(=O)CN2CCN(C(=O)c3ccco3)CC2)sc2c1CCCC2", "hERG current change (%, negative = inhibition) at 10uM": -8.72},
      {"smiles": "COCC(C)n1c(C)cc(C(=O)COC(=O)/C=C/c2cccc(F)c2)c1C", "note": "(stereo not drawn)", "hERG current change (%, negative = inhibition) at 10uM": -31.6},
      {"smiles": "OC(COc1ccccc1CNCc1cccnc1)CN1CCc2ccccc2C1", "note": "(stereo not drawn)", "hERG current change (%, negative = inhibition) at 10uM": -34.2},
      {"smiles": "CCOC(=O)C1CCCN(Cc2ccc(OCc3ccccc3)cc2)C1.O=C(O)C(=O)O", "note": "(stereo not drawn)", "hERG current change (%, negative = inhibition) at 10uM": -40.6},
      {"smiles": "CCn1c(SCC(=O)c2ccc(OC)cc2)nnc1C1CC1", "hERG current change (%, negative = inhibition) at 10uM": 6.73},
      {"smiles": "Cc1[nH]c2ccccc2c1C(=O)CN1CCN(C/C=C/c2ccccc2)CC1", "hERG current change (%, negative = inhibition) at 10uM": -73.4},
      {"smiles": "CC(C(=O)Nc1cccc(S(=O)(=O)N2CCOCC2)c1)N1CCN(C)CC1", "note": "(stereo not drawn)", "hERG current change (%, negative = inhibition) at 10uM": -5.23},
      {"smiles": "COc1cccc(COc2ccc3c(C)c(Cc4ccccc4)c(=O)oc3c2)c1", "hERG current change (%, negative = inhibition) at 10uM": 6.98},
      {"smiles": "CCOc1ccc(NC(=S)N2CCN(S(=O)(=O)c3ccccc3)CC2)cc1", "hERG current change (%, negative = inhibition) at 10uM": -31.6},
      {"smiles": "CC(C(=O)Nc1ccc(C#N)cc1)N(C)CC(=O)Nc1cccc(F)c1", "note": "(stereo not drawn)", "hERG current change (%, negative = inhibition) at 10uM": -64.7},
      {"smiles": "Cn1cnnc1SC(C(=O)Nc1cc(Cl)cc(Cl)c1)c1ccccc1", "note": "(stereo not drawn)", "hERG current change (%, negative = inhibition) at 10uM": 20.9},
      {"smiles": "CCSCc1nnc(SCC(=O)Nc2cccc(C(C)=O)c2)n1C", "hERG current change (%, negative = inhibition) at 10uM": 11.9},
      {"smiles": "O=c1cc(-c2ccc(O)cc2)oc2cc(O)cc(O)c12", "hERG current change (%, negative = inhibition) at 10uM": -2.23},
      {"smiles": "CCOC(=O)C1CCN(C(=O)c2ccc(OCC)c(OCC)c2)CC1", "hERG current change (%, negative = inhibition) at 10uM": -79.4},
      {"smiles": "Cc1cc(C)c2nc(-n3nc(C)cc3N)cc(C)c2c1", "hERG current change (%, negative = inhibition) at 10uM": 20},
      {"smiles": "Fc1cccc(CSc2ccc3nnc(-c4cccnc4)n3n2)c1", "hERG current change (%, negative = inhibition) at 10uM": -69},
      {"smiles": "CC1CCCN(c2ncnc3c2cnn3-c2ccccc2)C1", "note": "(stereo not drawn)", "hERG current change (%, negative = inhibition) at 10uM": -1.2},
      {"smiles": "Cc1cc(C)cc(OCC(O)CN2CCN(Cc3ccc4c(c3)OCO4)CC2)c1.Cl", "note": "(stereo not drawn)", "hERG current change (%, negative = inhibition) at 10uM": -76},
      {"smiles": "CN(C)S(=O)(=O)c1cccc(NC(=S)NC2CCCCC2)c1", "hERG current change (%, negative = inhibition) at 10uM": 6.69},
      {"smiles": "CCOc1cc(/C=N/NC(N)=O)cc(Br)c1OCC(=O)Nc1cccc2ccccc12", "hERG current change (%, negative = inhibition) at 10uM": 18.4},
      {"smiles": "COc1cccc(CNC(=O)C2Cc3ccccc3CN2C(C)=O)c1", "note": "(stereo not drawn)", "hERG current change (%, negative = inhibition) at 10uM": 2.81},
      {"smiles": "Cc1ccc(C(=O)Nn2cnnc2)cc1Cl", "hERG current change (%, negative = inhibition) at 10uM": 16.3},
      {"smiles": "CCOc1ccc(C2=CSC3=NCCN23)cc1Cl", "hERG current change (%, negative = inhibition) at 10uM": -22.8},
      {"smiles": "Cc1cc(C(N)=O)c2cc(Br)ccc2n1", "hERG current change (%, negative = inhibition) at 10uM": 1.34},
      {"smiles": "Cc1csc(=O)n1CCC(=O)OCC(=O)c1ccc(Br)cc1", "hERG current change (%, negative = inhibition) at 10uM": -18.4},
      {"smiles": "COc1ccc(NC2c3ccccc3C(=O)N2c2ccccn2)cc1Cl", "note": "(stereo not drawn)", "hERG current change (%, negative = inhibition) at 10uM": -5.24},
      {"smiles": "CC1(CCc2ccc3c(c2)OCO3)NCCc2c1[nH]c1ccccc21.Cl", "note": "(stereo not drawn)", "hERG current change (%, negative = inhibition) at 10uM": -85.8},
      {"smiles": "COc1cc(OC)c(OC)cc1CNC(C)C(O)c1ccccc1.Cl", "note": "(stereo not drawn)", "hERG current change (%, negative = inhibition) at 10uM": 12.6},
      {"smiles": "Cc1cccc2cc(CN(Cc3cccnc3)C(=S)NCCCN(C)C)c(=O)[nH]c12", "hERG current change (%, negative = inhibition) at 10uM": 3.93},
      {"smiles": "O=C(O)c1ccc(N2C(=O)CC(SC(=NCc3ccc4c(c3)OCO4)Nc3ccccc3)C2=O)cc1", "note": "(stereo not drawn)", "hERG current change (%, negative = inhibition) at 10uM": 13.9},
      {"smiles": "CCCCCCCNC(=O)C1(CC2CC(c3ccc(Cl)cc3)=NO2)CCN(C(=O)c2cc(OCC)c(OCC)c(OCC)c2)CC1", "note": "(stereo not drawn)", "hERG current change (%, negative = inhibition) at 10uM": 17.6},
      {"smiles": "O=C(c1cncc(Br)c1)N1CCN(c2ccc(N3CCOCC3)nn2)CC1", "hERG current change (%, negative = inhibition) at 10uM": -2.06},
      {"smiles": "O=C(NC1CC1)C1=C[C@H](c2ccccc2)C[C@H](OCc2ccc(CO)cc2)O1", "hERG current change (%, negative = inhibition) at 10uM": -19.9},
      {"smiles": "Cc1ccc(-n2c(SCC(=O)Nc3nccs3)nc3c(c2=O)SCC3)cc1", "hERG current change (%, negative = inhibition) at 10uM": 0.0407},
      {"smiles": "O=c1[nH]c2ccccc2nc1CCc1ccccc1", "hERG current change (%, negative = inhibition) at 10uM": 35.5},
      {"smiles": "COc1ccc(Nc2nc(N3CCCCC3)c3ccccc3n2)cc1", "hERG current change (%, negative = inhibition) at 10uM": -32.9},
      {"smiles": "CC(=O)O.COc1c(O)ccc(C2NC(=O)NC(C)=C2C(=O)Nc2ccccc2C)c1[N+](=O)[O-]", "note": "(stereo not drawn)", "hERG current change (%, negative = inhibition) at 10uM": 31.9},
      {"smiles": "Cc1ccc2[nH]c(=O)c(CN(Cc3cccs3)C(=S)NCC3CCCO3)cc2c1", "note": "(stereo not drawn)", "hERG current change (%, negative = inhibition) at 10uM": 8.11},
      {"smiles": "COc1cccc(-c2nc(-c3ccccn3)no2)c1OC", "hERG current change (%, negative = inhibition) at 10uM": 0.968}
    ]}
  ]
}
